# The list is not random: actives were taken first. Their share in the collection is about 4%.
# CF NFkB inh: inhibitors of PAF-induced NF-kB signaling, primary screen, cell-based, GFP fluorescence, uHTS. inhibition, % at 5 µM. hit rate 0.86% among 360,000. KKLEB NF-kB-GFP reporter, GFP fluorescence overnight. AID 588850, 2011;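 active = at least 50% inhibition at 5 µM, scaled per plate between neutral and stimulator controls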;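 also: PAF is a Pseudomonas aeruginosa culture filtrate used as stimulus; plate controls were PAF-stimulated DMSO wells for no effect and unstimulated DMSO wells for full effect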
# TROY NFkB inh: inhibitors of TROY-driven NF-kB signaling, primary screen, Q293 LMP1-TROYcd cells, NF-kB luciferase, uHTS; Q293 LMP1-TROYcd NF-kB luciferase reporter, 4 h; inhibition, % at 10 µM; hit rate 0.98% among 360,000; AID 1347056, 2019;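 active = compounds whose plate-normalised and pattern-corrected inhibition of the luciferase reporter signal at the single screening dose is 50% or more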
# TWEAK Fn14 block: inhibitors of TWEAK-Fn14 signaling, primary screen, luciferase reporter cells, uHTS; hit rate 2% among 360,000; TWEAK-stimulated Fn14 reporter cells, luciferase luminescence, 8 h; inhibition, % at 10 µM; in the data active = inhibition above about 50%
# KKLEB cytotox: cytotoxicity in KKLEB CF airway cells, primary screen, cytotoxicity control for CF NF-kB inhibitor project, cell-based, uHTS, fluorescence assay plates | KKLEB CF airway cells viability, ATPlite luminescence, overnight; hits give low values; cells stimulated with P. aeruginosa culture filtrate | activity change (cytotoxicity), % at 5 µM | hit rate 0.36% among 360,000;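 active = corrected activity change at or below -50% at 5 µM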
# HIF-2a inh: HIF-2a reporter inhibitors, primary screen, luminescence, 786-0 RCC cells. AID 624352, 2012. inhibition, % at 18.8 µM. hit rate 0.72% among 360,000. 786-0 RCC cells HIF-2a reporter, luciferase luminescence, overnight;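 active = inhibition of the luminescence signal of 40% or more relative to plate controls, in a single-dose primary screen at 18.75 µM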
# Peg3 prom inh: Peg3 promoter-driven luciferase inhibitors, primary screen, cell-based, HeLa, luciferase luminescence | hit rate 1.7% among 360,000 | inhibition, % at 20 µM | HeLa PEG-Prom luciferase reporter, overnight;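 active = inhibition of at least 50% at 20 µM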
# * hit, by the source's call; . = not tested or not shown.
SMILES,CF NFkB inh,TROY NFkB inh,TWEAK Fn14 block,KKLEB cytotox,HIF-2a inh,Peg3 prom inh
CN(C)CCCNc1nc2cc(-c3cccc(C(F)(F)F)c3)sc2c(=O)n1C,-13,-32,-52,-5,-50,96*
CC(C)CN1C(=O)CSCC1(C)C(=O)NCc1ccccc1 (stereo not drawn),.,.,.,.,-2,.
N#C/C(=C\c1ccc(O)c(O)c1)C(=O)N1CCCC1,-5,-5,-35,-2,17,5
Cc1ccc(-c2nn(-c3cc(N4CCNCC4)ccc3[N+](=O)[O-])c(=O)c3ccccc23)cc1,14,-4,-17,-28,17,102*
CC1CC(=O)C2=C(C1)Nc1ccccc1SC2c1ccc(F)cc1 (stereo not drawn),-3,67*,8,4,29,18
O=S1(=O)CC(N2CC=CC2)CN1Cc1cn(Cc2ccccc2)nn1 (stereo not drawn),.,1,17,.,2,.
C/C(CC(=O)Nc1cccc(C(F)(F)F)c1)=N\NC(=O)c1cnccn1,-18,-13,-4,10,-7,-1
O=C(Nc1ccn(Cc2ccc(Cl)cc2)n1)c1ccccc1,-9,-68,-7,-5,-303,-223
O=S(=O)(CCc1ccccc1)CS(=O)(=O)CCc1ccccc1,-22,7,9,-7,6,13
COc1cc(-c2cc3nc(NCc4cccc(Cl)c4)ccn3n2)cc(OC)c1OC,-90,42,65*,-4,-46,25
CCOc1ccc(-c2cc(CCCC(=O)N3CCN(c4ccc(OC)cc4)CC3)no2)cc1,22,20,42,8,50*,7
CCN1CCN(c2cc(C)c3cc(NC(=S)N4CC(C)CC(C)C4)ccc3n2)CC1 (stereo not drawn),-14,54*,14,8,6,15
Nc1ccc(N=Nc2ccccc2)c(N)n1,63*,-85,12,-10,-328,-317
COc1ccccc1N1CCN(C(=O)Cn2ncc3c([nH]c4ccccc43)c2=O)CC1,2,6,9,-3,14,7
Cc1cccc(CNC(=O)C2CCC(=O)N(Cc3ccccc3F)C2)n1 (stereo not drawn),8,-7,25,5,7,-5
Cc1ccc[n+](CC(=O)Nc2nc3ccccc3s2)c1,-15,81*,64*,5,-9,-12
CN1C2CCC1/C(=C\c1ccccc1)C(=O)/C2=C\c1ccccc1,-70,-7,56*,9,89*,73*
CCCC(=O)n1nc(-c2ccc(Cl)cc2)nc1SC,-6,-35,-27,5,-153,-174
COc1ccc(CNC(=O)CCC(=O)N2CCN(S(=O)(=O)c3cc([N+](=O)[O-])ccc3C)CC2)cc1,-26,-11,-22,22,14,-1
COc1ccccc1-c1c(C)oc2c(CN3CCN(CCO)CC3)c(O)ccc2c1=O,7,.,86*,0,3,-4
CCCCCN(C(=O)CCC(=O)OCc1ccc(C(C)C)cc1)c1c(N)n(CCCC)c(=O)[nH]c1=O,54*,-22,10,-54*,-5,11
Cc1ccccc1N1CCN(C2CCCN(C(=O)CSc3ccccn3)C2)CC1 (stereo not drawn),-8,-18,-37,-9,-32,-9
Cc1cc(N2CCC(C(=O)NCC3CC3)CC2)nc(-c2ccccc2)n1,13,6,78*,-11,15,17
COc1cccc(CNC(=O)C2CCC(CNS(=O)(=O)c3cccc4cccnc34)CC2)c1 (stereo not drawn),-31,5,1,26,6,12
O=Cc1ccc(Sc2nnc(-c3ccccc3)o2)c([N+](=O)[O-])c1,8,-1,-21,8,16,11
CCOC(=O)Cc1csc(Nc2ccc(Cl)cc2)n1,-3,-71,-19,12,13,-55
Cc1cccc(NC(=S)NCC(C)CSc2ccc(Cl)cc2)c1 (stereo not drawn),26,52*,0,-10,6,30
N#Cc1ccc(NC(=O)Nc2ccc(Cl)cc2)cc1,22,26,63*,-6,-190,-192
CN1C(=O)/C(=C\c2cc(N=Nc3ccccc3)ccc2O)SC1=S,50*,26,50,-36,-33,-26
